Screening results: PubChem BioAssay, National Center for Advancing Translational Sciences (NCATS)
Hits are enriched below; roughly 3.6% of the tested compounds scored in any of these assays.
AmpC detergent: qHTS Inhibitors of AmpC Beta-Lactamase (assay with detergent). P00811. AmpC hydrolysis of nitrocefin, absorbance 480 nm, 0.01% Triton. Potency, µM (highest dose often 114 µM), for the others: at the top dose activity change, negative = inhibition, usual class: inhibitors. actives 0.041% (n = 370,000). AID 485294, 2010;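 also: 0% = no-compound wells and -100% = no-enzyme wells; nearly all actives have a fitted effect of over 25% in size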
Target sequence (P00811 whole entry, looked up): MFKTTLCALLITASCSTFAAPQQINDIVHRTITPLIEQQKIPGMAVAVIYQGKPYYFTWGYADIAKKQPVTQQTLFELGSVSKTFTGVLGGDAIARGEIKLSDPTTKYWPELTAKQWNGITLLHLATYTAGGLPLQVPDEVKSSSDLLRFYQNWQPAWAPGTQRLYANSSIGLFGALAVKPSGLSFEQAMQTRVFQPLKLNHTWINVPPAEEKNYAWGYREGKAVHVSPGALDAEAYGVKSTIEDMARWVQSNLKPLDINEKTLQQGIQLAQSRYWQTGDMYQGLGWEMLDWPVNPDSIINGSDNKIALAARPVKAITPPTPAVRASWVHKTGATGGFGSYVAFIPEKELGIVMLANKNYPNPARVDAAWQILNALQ
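AmpC (5.3 nM in the dispensed reagent) in 20 mM phosphate pH 7.0 with 0.01% (detergent screen) or 0.0001% Triton X-100 was preincubated with compounds for 15 min at room temperature. Nitrocefin was then added from an 800 uM solution, and hydrolysis was followed at 480 nm.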
AmpC no deterg: qHTS Inhibitors of AmpC Beta-Lactamase (assay without detergent). AmpC nitrocefin hydrolysis, absorbance 480 nm, 0.0001% Triton. Potency, µM (series often up to 57.1 µM), without a hit: at the top dose activity change, negative = inhibition, actives largely listed as inhibitors. actives 0.52% (n = 330,000). P00811;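 also: plate controls were no compound for no effect and no enzyme for full effect; nearly all actives have a fitted effect of over 20% in size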
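AmpC (5.3 nM in the dispensed reagent) in 20 mM phosphate pH 7.0 with 0.01% (detergent screen) or 0.0001% Triton X-100 was preincubated with compounds for 15 min at room temperature. Nitrocefin was then added from an 800 uM solution, and hydrolysis was followed at 480 nm.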
Sm TGR inh: qHTS Assay for the Inhibitors of Schistosoma Mansoni Peroxiredoxins. Schistosoma mansoni thioredoxin glutathione reductase (TGR), Q962Y6. purified TGR, DTNB reduction, TNB absorbance 405 nm. Potency, µM (titrated, usually from 114 µM), for the others: top-dose activity change, negative = inhibition, actives largely listed as inhibitors. actives 3% (n = 360,000); also: nearly all actives have a fitted effect of over 60% in size
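First, TGR (20 nM dispensed) and NADPH were mixed with compound. Second, a 15 min room-temperature incubation followed. Third, further NADPH and then DTNB were added to start the reaction. Finally, TNB absorbance was monitored kinetically.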
Giardia FBPA inh: qHTS Assay for Inhibitors of Fructose-1,6-bisphosphate Aldolase from Giardia Lamblia; purified Giardia FBPA; A8B2U2; actives 0.71% (n = 290,000); Potency, µM (series often up to 59.6 µM), for inactives: at the highest dose activity, negative = inhibition, most hits filed as inhibitors; AID 2451, 2010; also: nearly all actives have a fitted effect of over 55% in size
Target sequence (A8B2U2 whole entry, looked up): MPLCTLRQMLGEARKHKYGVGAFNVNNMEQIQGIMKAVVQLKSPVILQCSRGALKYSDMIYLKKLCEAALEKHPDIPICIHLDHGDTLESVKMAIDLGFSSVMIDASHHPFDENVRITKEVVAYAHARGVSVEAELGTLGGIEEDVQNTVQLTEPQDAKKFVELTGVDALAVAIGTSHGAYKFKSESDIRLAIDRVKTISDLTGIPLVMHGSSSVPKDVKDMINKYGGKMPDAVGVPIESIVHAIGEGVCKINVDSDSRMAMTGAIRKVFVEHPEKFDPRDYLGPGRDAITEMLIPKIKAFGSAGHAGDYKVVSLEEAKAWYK
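Giardia FBPA (40 nM reagent) was preincubated 10 min at RT with compound (up to 57.5 uM final), then substrate plus GAPDH/TPI/NAD/arsenate coupling system with diaphorase/resazurin was added; resorufin fluorescence (525/598 nm) was read after 20 min.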
* hit, by the source's call; ? = inconclusive; nt = not tested or not shown; [ ] = dose if it differs, or a comment. Calls follow the shape of the dose curve; as a rule, active = well fitted curve in the direction sought with a large enough effect; inconclusive = small, poorly fitted or top-dose-only effect, or another doubt; inactive = no such curve, though single readings can be large; an effect the other way counts as inactive or inconclusive. Unless noted, % is scaled to controls: 0 for no effect and ±100 for the full control effect; potency is read from the fitted curve at half-maximal effect.

SMILES	AmpC detergent	AmpC no deterg	Sm TGR inh	Giardia FBPA inh
O=C(OCC1OC(OC(=O)c2cc(O)c(O)c(OC(=O)c3cc(O)c(O)c(O)c3)c2)[C@@H](OC(=O)c2cc(O)c(O)c(OC(=O)c3cc(O)c(O)c(O)c3)c2)C(OC(=O)c2cc(O)c(O)c(OC(=O)c3cc(O)c(O)c(O)c3)c2)C1OC(=O)c1cc(O)c(O)c(OC(=O)c2cc(O)c(O)c(O)c2)c1)c1cc(O)c(O)c(OC(=O)c2cc(O)c(O)c(O)c2)c1 (stereo not given in full)	nt	nt	nt	3.54µM*
O=C(O)c1ccccc1C(=O)N1CCN(c2ccccc2)CC1	-16.6%	-4.4%	35.5µM*	10.0%
O=C1c2cc([N+](=O)[O-])cc3cc([N+](=O)[O-])cc(c23)C(=O)N1c1ccccn1	-1.0%	-22.8%	50.1µM*	-21.9%
O=C(CCNc1ccc(F)cc1)c1ccco1	5.2%	-10.8%	3.98µM*	-19.1%
NS(=O)(=O)c1ccc(NC(=O)COC(=O)c2ccc([N+](=O)[O-])s2)cc1	2.4%	-25.1%	25.1µM*	-7.2%
Cc1cccc(NC(=O)c2ccccc2NC(=O)c2ccco2)c1	-0.1%	6.31µM*	-28.1%	nt
CSc1nnc(-c2sc3cc(C(F)(F)F)cnc3c2-c2ccccc2)n1C	-0.5%	107.2%	-9.8%	-2.7%
NS(=O)(=O)c1ccc(CNC(=O)CSc2nc3ccc(Cl)cc3[nH]2)cc1	?	-28.1%	10.6%	11.2%
Cc1ccc(S(=O)(=O)NCc2ccccc2)cc1C(=O)NC1CCC(C)CC1 (stereo not given)	?	-13.3%	-10.6%	nt
Nc1c(C(=O)Nc2ccc(Br)cc2)sc2nc(-c3ccco3)ccc12	-3.8%	-52.3%	0.794µM*	-3.4%
Cc1cc(O)c(C(c2cccc(F)c2)N2CCN(c3ccccc3)CC2)c(=O)n1Cc1ccco1 (stereo not given)	1.8%	nt	3.16µM*	nt
CCCCN1C(=O)c2ccc(C(=O)NCc3ccco3)cc2C1=O	5.6%	-3.8%	-4.3%	nt
CP(=O)(Nc1ccc(Cl)cc1)c1nc2c(s1)CCCC2 (stereo not given)	-0.2%	-10.4%	22.4µM*	0.2%
CCCCNC(=S)Nc1cc(S(=O)(=O)N2CCCCC2)ccc1C	3.7%	-35.7%	2µM*	-6.6%
O=C(COC(=O)/C=C/c1ccco1)NCCc1ccccc1	?	-28.2%[11.4 µM]	22.4µM*	9.6%
Cc1nc([N+](=O)[O-])c(Br)n1CC(=O)c1ccc2ccccc2c1	1.9%	15.6%	14.1µM*	-6.0%
CSc1nc(C)c(Oc2ccccc2)c(=O)n1C	0.7%	-17.1%	-1.0%	4.0%
COc1ccc(N2CCN(c3c4c(nc5nncn35)CCC4)CC2)cc1	3.3%	nt	-0.1%	nt
COC(=O)C1=C(O)/C(=C\c2ccc(O)c(OC)c2)N=C1C	?	-18.1%	50.1µM*	?
CCC(C)S(=O)(=O)c1oc(-c2cccs2)nc1S(=O)(=O)c1ccccc1 (stereo not given)	-4.7%	nt	0.708µM*	nt
CCOC(=O)C1CCCN(C(=O)c2ccc(CNS(=O)(=O)c3ccc(C)cc3)cc2)C1 (stereo not given)	5.5%	43.7%	-0.3%	4.0%
O=S(=O)(/N=C/c1c(O)ccc2ccccc12)c1ccccc1	3.3%	-25.1%	39.8µM*	?
Cc1ccc2nsnc2c1NS(=O)(=O)c1c(C)ccc2nsnc12	-11.2%	-42.2%	?	?
COC(=O)C1=C(c2cccc(C#N)c2)C[C@@H]2CC[C@H]1N2C(=O)NCc1ccco1	7.1%	-8.9%	35.5µM*	nt
CSCCC1Nc2ccc(S(=O)(=O)N3CCOCC3)cc2NC1=O (stereo not given)	-18.0%	-11.4%	50.1µM*	-0.7%
SMILES	AmpC detergent	AmpC no deterg	Sm TGR inh	Giardia FBPA inh
Cc1ccc(S(=O)(=O)/N=C2/NC(=O)/C(=C/c3cccnc3)S2)cc1	?	-31.5%	-14.8%	13.8%
CCOC(=O)CC(NC(=O)CCS(=O)(=O)c1ccc2c(c1)n(C)c(=O)c(=O)n2C)c1ccc(C)cc1 (stereo not given)	-2.4%	-11.3%	5.6%	nt
CCOC(=O)c1c(C)[nH]c(CCC(=O)NCc2cc(OC)c(OC)c(OC)c2)c1C	12.4%	nt	-13.1%	nt
Cc1ccc(SC[C@H](Cc2ccccc2)N2CC[C@@H](NC(=O)OCc3ccccc3)CCC2=O)cc1	?	44.7%	3.7%	15.5%
COc1ccc(OC)c(NC(=O)Nc2ccc3c(c2)CCC3)c1	-5.9%	8.91µM*	5.1%	-6.0%
O=C(Nc1ccc(Cl)c(S(=O)(=O)N2CCOCC2)c1)c1cc(-c2ccccn2)nc2ccccc12	-4.2%	116.7%	-8.9%	-6.2%
COc1ccc(CCn2c(N)c(C(=O)NCc3ccco3)c3nc4ccccc4nc32)cc1	?	-25.4%	0.0%	-25.2%
CCCc1cc(=O)[nH]c(SCC(=O)NN(c2ccccc2)c2ccccc2)n1	1.6%	-24.1%	6.9%	9.0%
C/C(=N\NC(=O)c1nnn(-c2nonc2N)c1CN(C)c1ccccc1)c1ccc(O)cc1	-1.1%	25.1µM*	-6.1%	-17.0%
CCN(CC)CCCC(C)NC(=O)c1cccc(S(=O)(=O)N2CCc3ccccc32)c1 (stereo not given)	3.7%	16.1%	15.8µM*	-7.3%
O=C(NCCCN1CCOCC1)C1CCN(S(=O)(=O)c2cccc(C(F)(F)F)c2)CC1	-4.5%	136.3%	15.2%	nt
CCOC(=O)Oc1ccc(/C=C2\N=C(C)OC2=O)cc1	0.3%	-12.3%	12.6µM*	4.3%
CC(=O)NCc1ccc(C(=O)CCl)cc1	?	-7.2%	11.2µM*	-6.4%
COc1ccc(C(c2c(C)n(C)n(-c3ccccc3)c2=O)c2c(C)n(C)n(-c3ccccc3)c2=O)cc1O	1.7%	-9.0%	-5.9%	-3.0%
Cc1occc1-c1nnc(SCc2cc(=O)n3cc(Br)ccc3n2)n1C	-1.5%	-6.1%	44.7µM*	5.8%
CN(C)C(CNc1nnnn1-c1ccccc1)c1ccco1 (stereo not given)	2.3%	-0.4%	44.7µM*	-6.6%
COc1ccc(CCN2CCC[C@H](CN3CCc4cc(OC)c(OC)cc4CC3=O)C2)cc1OC	nt	nt	nt	-8.3%
CCCCCCSC1=C(C#N)C(c2ccc(C)o2)CC(=O)N1 (stereo not given)	1.6%	-16.6%	44.7µM*	-4.7%
CC(/C=N/NC(=O)c1nnn(-c2nonc2N)c1CN(C)C)=C\c1ccco1	3.4%	6.8%	44.7µM*	?
COc1ccc(N2CC(C(=O)Nc3nnc(SCC(=O)NCc4ccco4)s3)CC2=O)cc1 (stereo not given)	-15.1%	-18.0%	28.2µM*	nt
CCOC(=O)c1c(-c2ccc(C)o2)csc1NC(=O)CN1CCC(C(N)=O)CC1	0.8%	155.1%	14.1µM*	-25.4%
CC(C)NC(=O)Nc1ccc2c(c1)C(=O)N([C@H](C)CO)C[C@H](C)[C@@H](CN(C)S(=O)(=O)c1cn(C)cn1)O2	nt	1.4%	nt	nt
Cc1ccc(C2CC(=O)NC(SCc3ccccc3)=C2C#N)o1 (stereo not given)	3.2%	-25.6%	?	-18.5%
O=C(CSc1ncccn1)NCc1ccc2c(c1)OCO2	?	-12.1%	-1.2%	-1.0%
O=C(O)CSC1CC(=O)N(c2ccc(Cl)c(Cl)c2)C1=O (stereo not given)	?	-23.2%	17.8µM*	12.8%
COc1ccc(N2C(=O)CC(Sc3nnc(-c4ccccc4F)n3C)C2=O)cc1 (stereo not given)	10.5%	-10.2%	2.82µM*	0.1%
Cc1cccc(-n2c(=O)c3c4c(sc3n3c(C)nnc23)CCCC4)c1	9.1%	nt	4.7%	nt
Cc1ccc(S(=O)(=O)/N=C2/NC(=O)/C(=C\c3cc(Br)cc(Br)c3O)S2)cc1	8.7%	-5.7%	28.2µM*	nt
